Source: PubChem
Shown are actives, neighbours in structure and some others; about 3.4% of the full set was active somewhere.
GPR151 activ: activators of human GPR151, primary screen, cell-based, PathHunter beta-arrestin, luminescence | G-protein coupled receptor 151 (Homo sapiens), Q8TDV0 | PathHunter beta-arrestin GPR151 cells | activation, % at 11.2 µM | 650,000 tested, 1% active; in the data active means activation above about 4.9%;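 further: 0% = median of compound wells and 100% = cells with positive control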
FBW7 activator: FBW7 E3 ligase activators, primary screen, biochemical, AlphaScreen, human; F-box/WD repeat-containing protein 7 (Homo sapiens), Q969H0; AlphaScreen FBW7–phospho-cyclin E peptide binding, activator screen; normalized activity (activation), % at 26.1 µM; 650,000 tested, 0.13% active; AID 1259310, 2017; in the data active means normalized activity above about 1.9%;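 further: purified mutant Fbw7 with reduced substrate affinity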
TEAD-YAP inh: TEAD-YAP interaction inhibition, primary screen, TEAD-YAP interaction inhibitor project, luminescence, HEK-TIYL cells; TEAD-Gal4/YAP UAS-luciferase luminescence; inhibition, % at 9.12 µM; 640,000 tested, 1.4% active; AID 1259422, 2018; in the data active means inhibition above about 32%;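 further: 0% = median of test compound wells and 100% = reference inhibitor wells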
MITF inh: MITF inhibitors, primary screen, biochemical, AlphaScreen, human; AlphaScreen MITF homodimerization, bead proximity signal; 650,000 tested, 0.91% active; inhibition, % at 2.6 µM; in the data active means inhibition above about 50%;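 further: 0% = vehicle wells with protein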
GPR151 conf act: GPR151 activators, triplicate retest, confirmation, cell-based, PathHunter beta-arrestin, luminescence; shares compounds with GPR151 activ; GPR151 PathHunter beta-arrestin cells, 90 min; % of EA-reagent control over plate median; activation, % at 11.2 µM; 6,700 tested, under 10 active;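 active means mean percent activation across replicates above the confirmation screen cutoff of 4.91%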
GPR119 ag: GPR119 activators in beta-arrestin cells, counter-screen for GPR151 activator project, cell-based, PathHunter beta-arrestin, luminescence, triplicate; 6,700 tested, 0.3% active; shares compounds with GPR151 activ; 90 min; 0 = compound-well median, 100 = enzyme-acceptor control; activation, % at 11.2 µM;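 active means mean percent activation in the counterscreen above 29.09%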;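 further: counterscreen on off-target GPR119 to flag nonselective hits from the GPR151 activator screen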
Target sequence (Q8TDV5 whole entry, looked up): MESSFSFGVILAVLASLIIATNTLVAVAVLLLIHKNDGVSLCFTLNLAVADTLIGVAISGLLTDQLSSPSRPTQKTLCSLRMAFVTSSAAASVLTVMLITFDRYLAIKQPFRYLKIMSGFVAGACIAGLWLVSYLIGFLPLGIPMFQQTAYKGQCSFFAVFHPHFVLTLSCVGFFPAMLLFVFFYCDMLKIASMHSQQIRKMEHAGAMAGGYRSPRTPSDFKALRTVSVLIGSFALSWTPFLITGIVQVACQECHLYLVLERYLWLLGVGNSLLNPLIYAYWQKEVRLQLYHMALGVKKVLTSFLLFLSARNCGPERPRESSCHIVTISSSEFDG
Active calls of the source: *; / = not tested or not shown; ! = not confirmed by another sample.

SMILES	GPR151 activ	FBW7 activator	TEAD-YAP inh	MITF inh	GPR151 conf act	GPR119 ag
CCOC(=O)N1CCN(C(=O)CNC(=O)c2nn(-c3ccc(OC)cc3OC)c(=O)c3ccccc23)CC1	5.3*	0	-11	3	0	10
CC(=O)c1ccc(NC(=O)c2noc3c2CCc2ccccc2-3)cc1	-1	0	-15	-3	/	/
CC(=O)Nc1ccccc1NC(=O)C/C(C)=N/NC(=O)Cc1ccc(-c2ccccc2)cc1	-1	1	16	0	/	/
O=C(Cn1c(=O)n(-c2ccccc2)c(=O)c2oc3ccccc3c21)N1CCCCC1	5.1*	0	-6	5	-1	-3
CCCN1CCC(=NNC(=O)c2ccc(Cl)cc2Cl)CC1	4.9*	0	2	16	1	6
O=C(Cn1nnc(-c2ccc([N+](=O)[O-])cc2)n1)NCC1CC1	5.9*	0	-5	14	1	5
Cc1c(Cl)cccc1NC(=O)c1ccc(N2C(=O)c3ccccc3C2=O)cc1	7.0*	0	-8	-6	1	3
OC(COc1ccccc1CN1CCCC1)CN1CCc2ccccc2C1 (centres undefined)	8.9*	0	6	-8	0	-4
Cc1ccc(/C=N/NC(=O)c2nc3nc(C)cc(C)n3n2)cc1	-1	0	-14	-7	/	/
CCOc1ccc(NC(=O)CN(C2CCCCC2)S(=O)(=O)c2ccccc2)cc1	6.0*	0	2	-14	0	14
Oc1ccc(N=Cc2sc3ccccc3c2O)cc1	2	0	20	7	/	/
CCC(C)n1c(=N)c(C(=O)NC2CCCCC2)cc2c(=O)n3cccc(C)c3nc21 (centres undefined)	5.2*	0	5	6	0	-6
COc1cccc(/C(C)=N/NS(=O)(=O)c2ccc(Cl)cc2)c1	5.3*	0	-2	-23	1	18
CCN(CCCNC(=O)c1c(C)cc(=O)oc1C)c1ccccc1	5.1*	0	-10	3	-1	-8
C[C@@H](NCCc1ccc(O)cc1)[C@@H](O)c1ccc(O)cc1	6.4*!	0	14	18	-1	-13
O=C1O[C@@H]2C[C@H]3C[C@@H]2[C@@H]1[C@H]3C(=O)N(Cc1cccs1)C1CCCCC1	0	0	11	-5	/	/
Cc1ncc(CO)c(/C=N/Nc2cccc(Cl)n2)c1O	1	0	-13	6	/	/
O=C(Nc1ccc(F)cc1F)NC1(C(=O)Nc2ccc3c(c2)OCO3)CCCCC1	1	1	-11	21	/	/
CCOC(=O)c1ccc(N(Cc2ccccc2)S(C)(=O)=O)cc1	1	0	8	13	/	/
COC(=O)c1cnc(N2CCN(Cc3ccc4c(c3)OCO4)CC2)c2ccccc12	-1	0	9	2	/	/
NS(=O)(=O)c1ccc(NC(=S)NCc2ccc3c(c2)OCO3)cc1	9.1*	0	-2	-12	0	2
O=C1NC2(CCN(Cc3ccc4nccnc4c3)CC2)Oc2ccccc21	5.0*	0	4	-5	-1	-12
CCC(=O)Nc1ccc(C(=O)Nc2ccc(C#N)cc2)cc1	0	0	-3	-4	/	/
CCCN(CCC)C1=CC(=O)C(C)=C(C)C1=O	0	0	0	39	/	/
O=C(Nc1ccccc1)c1csc(Nc2cnccn2)n1	-1	0	-15	5	/	/
SMILES	GPR151 activ	FBW7 activator	TEAD-YAP inh	MITF inh	GPR151 conf act	GPR119 ag
CCCc1cc(=O)n2[nH]c(NCc3ccc(C)cc3)nc2n1	-1	1	7	8	/	/
COc1ccc(CCN2C(=O)CC(Cc3ccc(Br)cc3)C2=O)cc1OC (centres undefined)	5.6*	0	-4	0	-1	-7
COc1cc(OC)cc(C(=O)NC(=S)Nc2ccc([N+](=O)[O-])cc2)c1	2	0	1	-32	/	/
O=C(/C=C/c1ccccc1)NCc1ccco1	0	0	-24	-6	/	/
CC(=O)O[C@H]1CC[C@@]2(C)C(C[C@@H](OC(C)=O)[C@@]3(C)C4=CC(=O)O[C@@H](c5ccoc5)[C@]4(C)CCC23)C1(C)C (some centres undefined)	6.5*!	0	0	17	0	4
CCC(Sc1nc2ccccc2c(=O)n1Cc1ccccc1OC)C(=O)NCc1cccnc1 (centres undefined)	-1	0	-8	-2	/	/
Cc1nc(N2CCN(c3ccc(Cl)c(Cl)c3)CC2)c2c3c(sc2n1)CCC3	1	0	8	-2	/	/
CCOC(=O)C1CCN(C(=O)/C(=C/c2cccc([N+](=O)[O-])c2)c2ccccc2)CC1	8.7*	0	-1	12	0	-13
O=c1[nH]c2ccccc2n1CCCN1CCCCC1	1	0	-2	-5	/	/
Cc1cc(CN(C)C(=O)CC2(c3ccccc3C)CC(=O)N(Cc3cccnc3)C2=O)n[nH]1 (centres undefined)	1	0	-9	-5	/	/
COC(=O)CN1C(=O)S/C(=C/c2ccc(OCC(=O)O)cc2)C1=O	9.8*	0	8	13	1	5
CC(C)c1ccc(NC(=O)c2ccc(F)c(S(=O)(=O)NC3CCCCCC3)c2)cc1	1	0	11	-3	/	/
COc1ccccc1CNC(=O)CNC(=O)c1c[nH]c2ccccc12	-1	0	-2	-13	/	/
CC1Cc2ccccc2N1CC(=O)N1Cc2ccccc2C1 (centres undefined)	1	0	2	9	/	/
O=C(c1cc(-c2cccc(Cl)c2)nc2ccccc12)N1CCOCC1	11*	0	7	-10	-1	-3
CN=c1scc(C)n1/N=C/c1ccc2c(c1)OCO2	-7	0	15	14	/	/
Cc1ccc2onc(CNC(=O)N3CCCCC3)c2c1	7.0*	0	-10	7	0	4
CC1=C(C#N)C(=O)N(C)C(=O)/C1=C/c1ccc(-c2cccc(Cl)c2C)o1	5.0*	-1	-1	-12	-1	-6
COc1ccccc1C(O)(C(=O)NNc1ccccn1)c1ccccc1OC	-1	0	2	1	/	/
CCOC(=O)C1=CN(Cc2ccc(Cl)cc2)C=C(C(=O)OCC)C1c1ccc(OC)c(O)c1	0	0	-10	1	/	/
